Measurements published in the supplement of paper PMC6555819.

Legend:
Assay in all cases: PBM binding z-score (relative to random genomic background probes); higher = stronger binding; sequences stand for … in GC…GCGATTGACAGCGTAGAATGAAGG
[1] = system: FXR:RXRa (NR concentration 270 nM, RXRa partner concentration 90 nM)
How it was run: (§1)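 The probes on custom Agilent 4×180K protein-binding microarrays were double-stranded, with 34-nt variable regions bearing direct-repeat seeds, single-nucleotide variants, half-site ablations and random human genomic background sequences. Incubation lasted 1 h with ligand-free nuclear receptor dimers in PBS pH 7.4, 2% milk, 0.02% Triton X-100, 1 mM DTT, 0.2 mg/mL BSA and 0.4 mg/ml salmon testes DNA. Antibodies against each partner (one per run) detected bound dimers, and fluorescence scans were regression-normalized. Binding z-scores take the random background probes as reference.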

[2] = system: LXRa:RXRa (NR concentration 270 nM, RXRa partner concentration 90 nM)
How it was run: as §1

[3] = system: LXRa homodimer (NR concentration 270 nM)
How it was run: as §1

[4] = system: LXRb:RXRa (NR concentration 270 nM, RXRa partner concentration 90 nM)
How it was run: as §1

[5] = system: LXRb homodimer (NR concentration 270 nM)
How it was run: as §1

[6] = system: PPARa:RXRa (NR concentration 270 nM, RXRa partner concentration 90 nM)
How it was run: as §1

[7] = system: PPARg:RXRa (NR concentration 180 nM, RXRa partner concentration 90 nM)
How it was run: as §1

[8] = system: PPARg:RXRa 270nM:90nM, anti-RXR (NR concentration 270 nM, RXRa partner concentration 90 nM)
How it was run: as §1

[9] = system: PPARg:RXRa 30nM:10nM, anti-RXR (NR concentration 30 nM, RXRa partner concentration 10 nM)
How it was run: as §1

[10] = system: PPARg:RXRa 90nM:30nM, anti-RXR (NR concentration 90 nM, RXRa partner concentration 30 nM)
How it was run: as §1

[11] = system: PPARg:RXRa DBDmut IVT, anti-RXR (DBD mutation: RXRa K156A/R161A, NR concentration 270 nM, RXRa partner concentration 90 nM)
How it was run: as §1

[12] = system: PPARg:RXRa IVT, anti-PPARg (NR concentration 270 nM, RXRa partner concentration 90 nM)
How it was run: as §1

[13] = system: PPARg DBDmut:RXRa IVT, anti-PPARg (DBD mutation: PPARg1 K132A/R137A, NR concentration 270 nM, RXRa partner concentration 90 nM)
How it was run: as §1

[14] = system: PPARg DBDmut IVT, anti-PPARg (DBD mutation: PPARg1 K132A/R137A, NR concentration 270 nM)
How it was run: as §1

[15] = system: PPARg homodimer (NR concentration 180 nM)
How it was run: as §1

[16] = system: PXR:RXRa (NR concentration 270 nM, RXRa partner concentration 90 nM)
How it was run: as §1

[17] = system: PXR homodimer (NR concentration 270 nM)
How it was run: as §1

[18] = system: RARa:RXR (NR concentration 270 nM, RXRa partner concentration 90 nM)
How it was run: as §1

[19] = system: RARa homodimer (NR concentration 270 nM)
How it was run: as §1

[20] = system: RARb:RXRa (NR concentration 270 nM, RXRa partner concentration 90 nM)
How it was run: as §1

Sequence | PBM binding z-score [1] | PBM binding z-score [2] | PBM binding z-score [3] | PBM binding z-score [4] | PBM binding z-score [5] | PBM binding z-score [6] | PBM binding z-score [7] | PBM binding z-score [8] | PBM binding z-score [9] | PBM binding z-score [10] | PBM binding z-score [11] | PBM binding z-score [12] | PBM binding z-score [13] | PBM binding z-score [14] | PBM binding z-score [15] | PBM binding z-score [16] | PBM binding z-score [17] | PBM binding z-score [18] | PBM binding z-score [19] | PBM binding z-score [20]
TCATATAGGTAAAAGGTGCAAGTCGGTGTGGTAA | 1.29 | 1.09 | 0.188 | 1.25 | 0.0143 | 3.34 | 5.37 | 5.97 | 5.85 | 6.52 | 4.71 | 3.76 | 0.923 | 0.831 | 1.63 | 0.954 | 0.487 | 0.733 | 1.23 | 0.917
CGAACTAGGTCACAGAGGTCAAAGTCCGTGCGTA | 7.51 | 6.91 | 7.06 | 6.5 | 1.96 | 6.56 | 10.2 | 8.5 | 7.02 | 8.62 | 8.62 | 8.94 | 8.99 | 6.82 | 9.8 | 6.92 | 13.2 | 7.77 | 5.26 | 5.23
CAGCCTAGGTCCGGGCCAGTATAGGAGGAACGTT | -0.987 | -1.11 | -0.834 | -1.41 | -1.47 | -1.78 | -0.191 | -0.878 | -0.996 | -1.2 | -1.2 | -1.1 | -2.15 | -1.84 | -1.61 | -1.01 | -0.992 | -1.12 | -1.43 | -0.671
CCTGCTAGGTCAATGATCAGCTAAAGCAGCTCGC | 2.71 | 1.96 | -0.345 | 1.3 | -0.139 | 2.62 | 1.98 | 2.46 | 0.000172 | 1.24 | 4.45 | 3.19 | -0.369 | -0.701 | 1.17 | 0.559 | -0.751 | 1.13 | -0.385 | 3.62
ACAGACAGGTGATGAGGGTAACTCAGGCTATCAT | 0.367 | -0.0236 | 0.0191 | 0.0104 | -0.517 | 0.465 | 0.8 | -0.0214 | 0.142 | -0.218 | -0.0163 | 0.685 | -0.934 | 0.0306 | 0.543 | 0.296 | -0.131 | 0.591 | -0.698 | 0.496
TCTTGTAGATCAACAGGAGGTTAAGTAAGATCGA | 0.451 | 1.3 | 0.363 | 1.17 | -0.23 | 1.52 | -0.0593 | 1.22 | 2.44 | 1.51 | 1.56 | 0.854 | 0.235 | 0.997 | -0.29 | 0.916 | -0.272 | 1.46 | 0.0899 | 0.659
CTTACTGGGCCAAGGTCATTGATCAGTCAAAGCA | 3.38 | 3.5 | 1.27 | 3.15 | 0.239 | 4.7 | 6.21 | 5.67 | 3.67 | 5.42 | 6.43 | 6.49 | 1.83 | 1.71 | 2.67 | 3.89 | 1.48 | 4.38 | 0.236 | 3.38
GCAGACAGGTGATACGCAGGTAACTCAGGGTGGC | -0.378 | -0.342 | -0.563 | -0.687 | -1.16 | -0.129 | 0.508 | -0.512 | -0.33 | -0.762 | -0.192 | -0.471 | -0.737 | -0.846 | -0.0293 | -0.424 | -0.57 | 0.0928 | -0.408 | -0.253
ACAGACTGGTGAGTGAAGGTAACTCAGCTGGACG | -0.31 | -0.557 | -0.264 | -0.755 | -0.871 | -0.552 | 0.259 | -0.5 | -0.557 | -0.438 | -0.695 | -0.409 | -0.15 | -0.348 | 0.0199 | -0.565 | -0.163 | -0.434 | -0.0964 | -0.281
